Assay outcomes from PubChem BioAssay.
Only some compounds are listed: those with a hit (about 5.7% of all), similar ones and a draw of the others.
DAX1 inh-1 = DAX1 (NR0B1) inhibition, primary screen; inhibition, % at 6.8 µM; HEK293T StAR-luciferase reporter, SF-1/DAX-1 repression relief; 1.1% of 370,000 active;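 active = inhibition above the mean over all tested compounds plus 3 SD, cut at about 3.6% in these data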;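 also: 0% = DAX-1 cells with DMSO and 100% = cells lacking DAX-1 with DMSO; higher inhibition means more luminescence from relief of DAX-1 repression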
DAX1 inh-2 = inhibits human nuclear receptor DAX1. P51843. 0.99% of 340,000 active. inhibition, % at 6.75 µM. HEK293 Gal4-DAX1 luciferase reporter, luminescence;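 active = inhibition above the mean over all tested compounds plus 3 SD, cut at about 4.2% in these data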;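 also: 0% = DAX1-transfected cells with DMSO and 100% = empty-vector control cells with DMSO; inhibition shows as a rise in luminescence from relieved DAX1 repression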
AHR activator = activates the human aryl hydrocarbon receptor. AHR-responsive luciferase reporter cells, luminescence. activation, % at 5 µM. 2.5% of 320,000 active. AID 2796. P35869; in the data active = activation above about 47%;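 also: 0% = vehicle wells and 100% = reference agonist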
Target sequence (P35869 whole entry, looked up): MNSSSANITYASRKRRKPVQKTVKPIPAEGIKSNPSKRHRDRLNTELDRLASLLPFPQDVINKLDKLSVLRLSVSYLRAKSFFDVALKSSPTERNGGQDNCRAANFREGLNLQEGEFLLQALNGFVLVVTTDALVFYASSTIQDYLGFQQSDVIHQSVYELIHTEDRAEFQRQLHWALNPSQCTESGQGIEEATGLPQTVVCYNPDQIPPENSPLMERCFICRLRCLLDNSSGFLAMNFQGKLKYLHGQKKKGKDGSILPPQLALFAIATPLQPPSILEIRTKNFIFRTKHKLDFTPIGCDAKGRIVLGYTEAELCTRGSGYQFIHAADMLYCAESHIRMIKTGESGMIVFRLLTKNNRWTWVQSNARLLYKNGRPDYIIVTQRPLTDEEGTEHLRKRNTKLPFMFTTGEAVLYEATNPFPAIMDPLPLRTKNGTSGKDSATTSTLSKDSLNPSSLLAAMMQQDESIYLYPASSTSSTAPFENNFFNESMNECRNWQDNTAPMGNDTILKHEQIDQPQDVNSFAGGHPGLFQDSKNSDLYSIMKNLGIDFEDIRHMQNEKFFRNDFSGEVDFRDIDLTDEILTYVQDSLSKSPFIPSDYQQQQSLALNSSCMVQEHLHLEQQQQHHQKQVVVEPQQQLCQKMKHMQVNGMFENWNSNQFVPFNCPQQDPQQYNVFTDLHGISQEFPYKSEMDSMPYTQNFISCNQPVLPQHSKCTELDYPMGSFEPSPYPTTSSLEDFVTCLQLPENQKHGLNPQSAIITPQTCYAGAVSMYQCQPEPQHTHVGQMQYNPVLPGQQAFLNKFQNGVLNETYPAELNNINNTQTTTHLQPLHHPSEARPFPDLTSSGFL
hgDAF-12 ag = activates the H. glycines DAF-12 receptor ligand-binding domain; activation, % at 6.8 µM; 1.8% of 370,000 active; HEK293 GAL4-hgDAF12 UAS-luciferase reporter, agonist luminescence; normalized to butyrate control; AID 687014;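 active = activation above a cutoff set at the mean of all screened compounds plus 3 SD, cut at about 10% in these data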;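 also: 0% = DMSO wells and 100% = sodium butyrate wells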
hcDAF-12 act = activators of H. contortus DAF-12 nuclear receptor; 1.4% of 370,000 active; HEK293 hcDAF-12 lit1-tk-luc reporter, luminescence; 0% DMSO, 100% Δ7-dafachronic acid; activation, % at 6.8 µM;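 active = activation above the mean of all tested compounds plus 3 SD, cut at about 5.5% in these data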;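 also: 100% = response to 3 µM Δ7-dafachronic acid high control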
ssDAF-12 act = activates DAF-12 receptor from parasite S. stercoralis. HEK293 ssDAF-12/GRIP1 lit1-tk-luc reporter, luminescence; % of 3 µM dafachronic acid response. activation, % at 6.8 µM. 1% of 370,000 active. AID 652126;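 active = activation above the mean over all tested compounds plus 3 SD, cut at about 0.9% in these data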;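 also: 0% = DMSO-only wells and 100% = 3 µM delta7-dafachronic acid wells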
hgDAF12 ag = hgDAF-12 agonism, confirmation assay. 80% of 3,300 active. activation, % at 6.8 µM. HEK293 GAL4-hgDAF12 luciferase reporter, agonist mode; percent of butyrate response. shares compounds with hgDAF-12 ag. AID 743050;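 active = mean activation over triplicate wells above the hit cutoff derived from the earlier primary screen, cut at about 11% in these data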;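 also: 0% = DMSO low control and 100% = 2 mM sodium butyrate high control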
LXRb DAF12 ctr = activates human LXR-beta, counter-screen for DAF-12 agonists | shares compounds with hgDAF-12 ag | HEK293 Gal4-LXR luciferase reporter, 24 h | activation, % at 6.8 µM | 3,300 tested, under 10 active;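 active = mean activation of the triplicate above a set limit carried over from the primary screen, none filed active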
The depositor's hits bear a star; x = no result given; ! = not confirmed by another sample.

SMILES	DAX1 inh-1	DAX1 inh-2	AHR activator	hgDAF-12 ag	hcDAF-12 act	ssDAF-12 act	hgDAF12 ag	LXRb DAF12 ctr
O=C(NCCNCc1ccccc1)c1ccco1	3.3	0.4	x	6.2	2.6	-0.1	x	x
Cc1ccc(C(=O)c2coc3ccc(O)c(Cl)c23)cc1	3.0	6.5*	12.4	16.8*	4.0	0.0	13.2*	0.5
COc1ccccc1NC(=O)C(C)OC(=O)CC1CCCCC1 (stereo not drawn)	-0.8	-1.0	2.3	1.6	-2.2	-0.6	x	x
CCCCCN1CCCCC(NC(=O)c2cccc(F)c2)C1=O (stereo not drawn)	0.2	x	x	2.7	-1.1	-1.3	x	x
CCOC(=O)c1[nH]c2ccccc2c1NC(=O)COC	0.1	0.9	33.2	1.7	3.0	-0.3	x	x
CCOC(=O)Cn1c(=N)n(CCOc2ccc(OC)cc2)c2ccccc21	x	-0.7	1.7	x	x	x	x	x
Cc1cc(C)c(C)c(S(=O)(=O)N[C@@H](C)C(=O)OCC(=O)NC2CCCC(C)C2C)c1C (stereo partly drawn)	1.2	1.3	-0.5	0.0	-0.6	-1.2	x	x
COc1ccc(/C=N/NC(=O)c2ccc[nH]2)cc1	3.0	3.8	13.0	13.4*	4.6	0.4	14.9*	0.5
Cc1ccc(NC(=O)c2scc3c2CCCC3)cc1	3.5	4.6*	25.8	23.4*	6.2*	0.6	15.5*	0.6
O=c1c2c(nc3cc(-c4ccc(Br)cc4)[nH]n13)CCCC2	3.7*	6.3*	-3.7	14.0*	1.4	1.4*	19.8*	1.1
CN(C)c1ccc(C2=NOC(CN3C(=O)c4ccccc4S3(=O)=O)C2)cc1 (stereo not drawn)	2.6	3.1	33.0	13.5*	5.4	0.1	17.5*	0.8
Cc1cnc(-c2nnc(N(C)C(=O)c3cccnc3)s2)cn1	0.2	0.3	24.4	0.1	0.3	-0.1	x	x
Cn1c(NCCOc2ccccc2)nc2cc(-c3ccc(F)cc3)sc2c1=O	0.7	x	x	-1.5	-1.5	-1.6	x	x
COc1ccccc1C(=O)Nc1ccccn1	0.8	0.7	6.5	14.0*	3.9	-0.6	13.2*	0.5
Cc1nn2c(N)c(-c3ccccc3)cnc2c1-c1ccc(Cl)cc1	1.5	1.4	64.4*	13.9*	3.1	0.7	16.5*	0.5
Cc1[nH]c2ccccc2c1Cc1n[nH]c(=S)n1C	-0.5	1.3	7.2	1.1	0.6	-0.7	x	x
C=CCNC(=O)c1onc(CSc2ccccn2)c1C(=O)NCC=C	-0.8	0.3	2.6	1.5	-1.0	-1.4	x	x
c1ccc(CSc2ccc(-c3ccccn3)nn2)nc1	3.1	1.1	9.2	15.8*	3.3	-0.5	10.0	0.5
Fc1ccccc1NC(=S)N/N=C/c1ccccc1Br	4.3*	1.2	123.8*	16.2*	3.8	0.5	11.8*	0.8
CCOc1cc(C(=O)O/N=C(\N)c2ccccn2)cc(OCC)c1OCC	0.1	-0.2	16.7	3.4	-0.6	-0.9	x	x
O=C(Nc1cccc2nsnc12)c1cccs1	0.0	2.6	4.9	10.0	1.1	-0.6	x	x
Cc1ccc2oc(-c3ccco3)cc(=O)c2c1	3.5	0.5	-4.3	13.7*	2.1	0.1	16.5*	0.6
O=C(Nc1ccc(N2CCCC2)c(Cl)c1)c1cccs1	4.0*	0.0	2.2	19.9*	4.8	0.3	18.7*	0.8
Cc1ccc2nc(-c3ccc(O)cc3)c(Nc3ccc4c(c3)OCCO4)n2c1	1.8	0.3	2.5	16.5*	4.0	-0.3	-0.5	0.0
O=C(Nc1ccccc1)c1cccc(C(=O)Nc2ccccc2)n1	0.5	0.2	2.0	-0.1	2.1	-0.6	x	x
Cn1c(N)c(C(=O)Nc2ccc3ccccc3c2)sc1=S	1.8	2.6	93.2*	15.3*	3.1	-1.2	12.7*	0.5
C/C(=N\NC(=O)c1cccs1)c1ccc2c(c1)OCO2	3.0	x	29.0	19.6*	5.3	0.0	7.9	0.2
O=C(N/N=C/c1sc(=O)n(-c2ccccc2)c1Cl)c1ccccc1	0.4	0.3	1.0	23.7*	2.3	-0.3	15.8*	0.7
O=C(O)Cc1ccc(NS(=O)(=O)c2ccc3ccccc3c2)cc1	-0.4	0.5	1.3	-0.2	-2.6	-0.6	x	x
COc1ccc(C2NN=C(c3ccc(C)cc3)S2)cc1OC (stereo not drawn)	3.1	3.9	28.3	17.8*	3.2	0.2	17.9*	0.9
